Common to all, as to experiment: NCI-60 one-dose screen, 48 h (100 = growth as untreated, 0 = no growth, -100 = all killed)
What all share (settings): 10 µM unless noted

In assay [1] the test system is NCI-H23 lung.
Assay [2] deals with NCI-H226 lung.
Assay [3] deals with NCI-H322M lung.
In assay [4] the test system is HOP-62 NSCLC.
The subject of assay [5] is NCI-H460 lung.
The subject of assay [6] is 786-0 renal.
In assay [7] the test system is DU-145 prostate.
The subject of assay [8] is MDA-MB-231 breast.
Assay [9] deals with SF-268 CNS.
Assay [10] has as its system SF-539 CNS.
The test system of assay [11] is M14 melanoma.
In assay [12] the test system is SNB-19 CNS.
The test system of assay [13] is U251 CNS.
Assay [14] concerns SN12C renal.
Assay [15] deals with UO-31 renal.
The test system of assay [16] is SK-OV-3 ovarian.
Assay [17] has as its system MDA-MB-435 melanoma.
For assay [18], the system named is SW-620 colon.
The test system of assay [19] is HCT-116 colon.
Assay [20] relates to KM12 colon.

About 83,000 compounds went through this panel and 20% of them were active in at least one assay; those are over-represented in the sample as a whole.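 Step 1: grow cells in 96-well plates. Step 2: add test compound at a single concentration. Step 3: incubate 48 h. Step 4: record percent growth.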 A number with no mark means an inactive call. The source made the active and inactive calls. The calls were made as follows: active = growth percent below 10; inactive = the rest.

As for `COc1ccc(/C=C\c2cc(OC)c(OC)c(OC)c2)cc1N/C=C\C(=O)c1c[nH]c2ccccc12`, the growth in assay [1] is 26.6%; in assay [2], -0.606% (active); in assay [3] it was 40.6%; in assay [4], 39.3%; in [5], 6.44% (active); in assay [6], 20.9%. The growth was 3.53% (active) in assay [7]; 18.4% in [8]; 15.1% in assay [9]; -43.4% (active) in [10]; 11.3% in assay [11]; 38.6% in [12]. For the same compound, the growth was 15.5% in assay [13]; 26.1% in [14]; 26.4% in assay [15]; 12.9% in assay [16]; -7.95% (active) in assay [17]; 24.7% in assay [18]. Further, the growth is 2.62% (active) in assay [19] and 3.99% (active) in [20].

In the case of `CNC(C)Cc1ccccc1` (centres undefined) (tested in a mixture with another compound), the growth in [1] was 99.2%; in assay [2] it was 99.5%; in [3] it was 89.2%; in assay [4] it was 98%; in assay [5], 104%; in assay [6], 102%. The growth in assay [7] was 108%; in assay [8], 120%; in assay [9], 108%; in assay [10], 99.7%; in assay [11], 103%; in assay [12] it was 105%. Besides, the growth is 89.9% in [13]; 104% in [14]; 82.9% in [15]; 92.8% in assay [16]; 104% in [17]; 102% in [18]. Besides, the growth in [19] is 100%; in assay [20] it was 99.8%.

Take `Fc1ccc(C2=NN(c3ccccc3)C(c3sc(N(CCCl)CCCl)nc3Cl)C2)cc1` (centres undefined): the growth in assay [1] was 85.4%; in assay [2], 74.1%; in assay [3] it was 82.3%; in [4] it was 78%; in [5], 90.7%; in [6], 92.2%. Moreover, the growth in assay [7] was 109%; in [8] it was 69%; in [9], 86.5%; in [10], 101%; in assay [11], 92.2%; in [12] it was 95.6%. Further, the growth in [13] is 85.9%; in [14], 86.9%; in assay [15], 67.6%; in assay [16] it was 76.5%; in [17], 93.9%; in [18], 84.4%. Besides, the growth in assay [19] is 68.2%; in assay [20], 81.1%.

On to `ClCCN(CCCl)c1nc(Cl)c(C2CC(c3ccc(Cl)cc3)=NN2c2cc(Cl)cc(Cl)c2)s1` (centres undefined), for which the growth in assay [1] is 94.1%; in assay [2], 99.9%; in assay [3], 102%; in assay [4] it was 98.4%; in assay [5], 101%; in assay [6], 103%. Moreover, the growth is 116% in assay [7]; 107% in assay [8]; 102% in [9]; 118% in assay [10]; 95.8% in assay [11]; 88.1% in assay [12]. The growth in assay [13] was 98.6%; in assay [14], 92%; in assay [15] it was 91.3%; in [16] it was 87.1%; in assay [17] it was 103%; in [18], 99.2%. Besides, the growth in assay [19] is 85.8%; in assay [20], 108%.

`O=C1NC(=O)C(Cc2ccccc2)(Cc2ccccc2)C(=O)N1`: the growth in assay [1] was 111%; in [2], 105%; in assay [3], 111%; in assay [4] it was 95.8%; in [5], 110%; in [6], 98.6%. Also, the growth in [7] was 115%; in assay [8], 98.9%; in assay [9] it was 109%; in assay [10] it was 110%; in assay [11] it was 103%; in [12] it was 102%. In addition, the growth was 102% in [13]; 104% in assay [14]; 78.7% in assay [15]; 89.2% in assay [16]; 113% in assay [17]; 107% in assay [18]. The values for the growth in [19] and in assay [20] were 107% and 105%, respectively.

Consider `COc1cc(/C=C\c2cc(OC)c(OC)c(OC)c2)cc(N/C=C\C(=O)c2ccc(OC(F)(F)F)cc2)c1OC`, for which the growth in assay [1] is 26.2%; in assay [2], 54.4%; in [3], 42.4%; in [4], 23.8%; in [5], 4.92% (active); in assay [6], 34.3%. Besides, the growth is 14.4% in assay [7]; -16.9% (active) in assay [8]; 41.7% in assay [9]; -31.5% (active) in assay [10]; -4.87% (active) in [11]; 74.6% in [12]. Besides, the growth in assay [13] is 14.8%; in assay [14], 36.5%; in assay [15], 32.9%; in assay [16], 19.9%; in assay [17] it was -42.2% (active); in assay [18], 26.3%. The growth was 8.14% (active) in [19] and 16.6% in [20].

Regarding `CCCCCCCC(=O)OCC/C=C/C1OC1C1OC(=O)/C=C\C=C\c2nc(oc2C)/C=C(/C)CCC2OC2C1OC(=O)NC(C)=O` (centres undefined), the growth in assay [1] was -59.1% (active); in [2], -37.5% (active); in [3] it was 15.6%; in [4], -11.6% (active); in [5], -51.5% (active); in [6], -53.8% (active). Also, the growth in [7] is -74.5% (active); in assay [9] it was 5.33% (active); in assay [10] it was -34.1% (active); in assay [11], -20.4% (active); in assay [12] it was -56.8% (active); in [13], -34.3% (active). In addition, the growth is -99.9% (active) in assay [14]; 2.49% (active) in assay [15]; -38.5% (active) in [16]; 3.24% (active) in [17]; -65.4% (active) in assay [18]; -24.4% (active) in [19]. Besides, the growth in assay [20] is -74% (active).

With `CC1(C)CC2(CC(C)(C)c3cc(O)c(O)cc32)c2cc(O)c(O)cc21`, the growth was 108% in [1]; 85.7% in [2]; 102% in [3]; 95.9% in assay [4]; 97.7% in assay [5]; 94% in assay [6]. The growth in assay [7] was 98.8%; in assay [8], 91.5%; in assay [9], 88.6%; in assay [10], 98.4%; in assay [11], 98.1%; in assay [12], 104%. The growth in assay [13] was 92.3%; in assay [14] it was 94.2%; in assay [15] it was 75.2%; in assay [16], 97.1%; in [17], 84.8%; in [18], 95.7%. Further, the results for the growth in [19] and in assay [20] were 85.4% and 94.4%, respectively.

The values are drawn from PubChem BioAssay (NCI).
